Sampled rows, rich in hits. Any-hit rate of the full collection: about 2.8%.
CF NFkB block: inhibitors of cystic fibrosis induced NF-kB | hit rate 0.86% among 360,000 | inhibition, % at 5 µM | KKLEB NF-kB-GFP reporter, PAF-induced, GFP fluorescence overnight | AID 588850;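 active = at least 50% inhibition at 5 µM, scaled per plate between neutral and stimulator controls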;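 also: PAF is a Pseudomonas aeruginosa culture filtrate used as stimulus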
Shn3 inh set2: inhibitors of Schnurri-3 3'UTR reporter in osteoblasts | hit rate 0.52% among 360,000 | inhibition, % at 12.5 µM | Clone20 osteoblast Shn3 3'UTR firefly luciferase, 24 h | AID 588674;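 active = mean inhibition of at least 75% with every replicate also reaching 75%; inconclusive = mean inhibition at least 75% but some replicate below; inactive = mean inhibition below 75%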
MITF TRPM1 inh: MITF TRPM1 promoter inhibition in SK-MEL-5 cells; SK-MEL-5 TRPM1 promoter luciferase, 24 h; hit rate 0.83% among 330,000; AID 488899; inhibition, % at 12.5 µM;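 active = mean inhibition across replicates of 60% or more, whatever share of single replicates reaches that level; inconclusive = some that reach 60%, reason not given; inactive = mean inhibition across replicates below 60%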
KKLEB tox: counter-screen for CF NF-kB inhibitors: cytotoxicity; KKLEB CF airway cells viability, ATPlite luminescence, overnight; stronger effect = lower value; cells stimulated with P. aeruginosa culture filtrate; activity change (cytotoxicity), % at 5 µM; hit rate 0.36% among 360,000;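 active = corrected activity change at or below -50% at 5 µM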
HIF-2a inh: inhibitors of HIF-2a. inhibition, % at 18.8 µM. hit rate 0.72% among 360,000. 786-0 RCC cells HIF-2a reporter, luciferase luminescence, overnight;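 active = inhibition of the luminescence signal of 40% or more relative to plate controls, in a single-dose primary screen at 18.75 µM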
Peg3 prom inh: inhibitors of Peg3 promoter; HeLa PEG-Prom luciferase reporter, luminescence, overnight; inhibition, % at 20 µM; hit rate 1.7% among 360,000; AID 588405;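 active = inhibition of at least 50% at 20 µM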
A number is an active result; 0 = inactive; ? = inconclusive; - = no result given.

SMILES | CF NFkB block | Shn3 inh set2 | MITF TRPM1 inh | KKLEB tox | HIF-2a inh | Peg3 prom inh
O=C(O)c1ccc(/C=N/NC(=O)c2ccc3c(c2)OCCO3)cc1 | 0 | 0 | 0 | 0 | 0 | 0
NC1=NC[C@H](c2ccccc2)N1CCc1cc(C(F)(F)F)cc(C(F)(F)F)c1 | 0 | 0 | 0 | 0 | 0 | 98
CC(C)C(=O)NC(c1ccco1)c1ccc2cccnc2c1O (stereo not given) | 0 | 0 | 76 | 0 | 0 | 53
COc1ccc(-c2cc(=O)c3cc(OC)ccc3o2)cc1 | 0 | 0 | 0 | -51 | 0 | 0
O=S(=O)(c1ccccc1)N(CC1CO1)c1cccc2ccccc12 (stereo not given) | 0 | 0 | 0 | 0 | 0 | 0
NC(=O)c1cccc(-c2cnc(N)c(C(=O)c3cccnc3)n2)c1 | 52 | 0 | 61 | 0 | 0 | 62
O=C(O)CCn1nnc(-c2cccs2)n1 | 0 | 0 | 0 | 0 | 0 | 0
O=C(CCCN1C(=O)/C(=C/c2ccccc2Cl)SC1=S)Nc1cccnc1 | 0 | 0 | 0 | 0 | 0 | 71.3
COc1ccccc1NC(=O)Nc1nc(C(N)CC(C)C)cs1 (stereo not given) | 0 | 0 | - | 0 | 0 | 61
COC(=O)C1=C(C(=O)OC)[C@@H]2N(Cc3ccccc3)c3ccccc3[C@@]23C[C@@H](C(=O)OC)N(C(=O)COCc2ccccc2)C3=N1 | 0 | 0 | 0 | 0 | 0 | 55
COc1ccc(CN(C)C(=O)COC(=O)c2c(-c3ccccc3Cl)noc2C)cc1 | 0 | 0 | 0 | 0 | 0 | 0
Cc1ccc(-c2csc(=Nc3cccnc3)n2CCCn2ccnc2)cc1C | 75 | 0 | 0 | 0 | 0 | 0
CCOC(=O)c1[nH]c2cc3c(cc2c1NC(=O)CN1CCCC1)OCO3 | 0 | 0 | 0 | 0 | 0 | 0
CCCCN(C(=O)c1cc(-c2ccc(F)cc2)nc2ccccc12)c1c(N)n(CCCC)c(=O)[nH]c1=O | 0 | 0 | 69 | 0 | 0 | 0
CC1(c2ccc3ccccc3c2)NC(=O)N(CC(=O)N2CCN(Cc3ccc(C#N)cc3)CC2)C1=O (stereo not given) | 0 | 88 | 0 | 0 | 0 | 0
CCOC(=O)c1c(CN2CCNCC2)nc2ccc(Cl)cc2c1-c1ccccc1 | 0 | 0 | 90 | 0 | 0 | 106
CC(O)[C@H]1CN=C(N)N1CCc1cc(C(F)(F)F)cc(C(F)(F)F)c1 (stereo not given in full) | 0 | 0 | 0 | 0 | 0 | 0
CC(C)CC(NC(N)=O)C(=O)NCCc1ccc(Cl)cc1 (stereo not given) | 0 | 0 | 0 | 0 | 0 | 0
CCOC(=O)C1=C(c2ccccc2)NC(SCC(=O)Nc2cccc(C)c2)=C(C#N)C1c1ccco1 (stereo not given) | 0 | 0 | 0 | 0 | 0 | 70
Cn1c(=N)n(CC(=O)c2ccc(Cl)c(Cl)c2)c2ccccc21 | 0 | 0 | 0 | 0 | 0 | 81
CCN1C(=O)[C@H]2[C@@H](c3ccc(C)cc3)N[C@]3(CCCN(Cc4cccn4C)C3=O)[C@H]2C1=O | 0 | 0 | - | 0 | 0 | 0
CC(=O)NC(C)(c1ccccc1)c1nc(-c2cc(F)cc(F)c2)cs1 (stereo not given) | 0 | 0 | - | 0 | 0 | 0
O=C(Nc1nccs1)c1ccc(COc2c(F)c(F)cc(F)c2F)cc1 | 0 | 0 | - | 0 | 0 | 0
CN(C)CCC1(C2=CCCC2)CC/C(=C/c2ccc(Cl)cc2)C1=O (stereo not given) | 0 | 0 | 0 | 0 | 0 | 95.3
CC(C)(C)OC(=O)N[C@H](/C=C/c1ccccc1)C(=O)OC(C)(C)C | 0 | 0 | 0 | 0 | 0 | 0
SMILES | CF NFkB block | Shn3 inh set2 | MITF TRPM1 inh | KKLEB tox | HIF-2a inh | Peg3 prom inh
COc1ccc(S(=O)(=O)N(C(=O)C(C)C)c2ccc3oc(=O)sc3c2)cc1 | 0 | 0 | 0 | 0 | 0 | 0
O=C(O)COc1cccc(/C=C2/SC(=S)N(Cc3ccccc3)C2=O)c1 | 0 | 0 | 0 | 0 | 0 | 0
O=C(CN1C(=O)CCC1=O)Nc1nc(-c2ccccn2)cs1 | 0 | 0 | 0 | 0 | 0 | 0
C(=N\Nc1nc(-c2ccccc2)cs1)/c1ccncc1 | 0 | 0 | 0 | 0 | 0 | 0
CCOc1cc(/C=N\Nc2ccc([N+](=O)[O-])cc2)ccc1OCC(=O)Nc1ccc(C)c(C)c1 | 0 | 0 | 0 | 0 | 0 | 0
O=C(Nc1ccccc1)c1ccc(F)c(S(=O)(=O)N2CCOCC2)c1 | 0 | 0 | 0 | 0 | 0 | 0
CC(C)C[C@H](N)c1nnc(S(=O)(=O)Cc2ccc(F)cc2)o1 | 89.9 | 90.2 | 0 | 0 | 0 | 114.3
CC12CCC(=O)C=C1CCC1C3CC(O)C(O)(C(=O)CO)C3(C)CC(O)C12F (stereo not given) | 78.4 | 0 | 0 | 0 | 0 | 0
NS(=O)(=O)c1ccc(N2CCN(C(=O)c3ccco3)CC2)nc1 | 0 | 0 | 0 | 0 | 0 | 51
Cc1cc(C)n(CCCN2CCC(C(=O)Nc3cccc(-c4cccc(F)c4)c3)CC2)n1 | 0 | 0 | 62 | 0 | 0 | 69
Cn1cc(/C=N/NC(N)=S)c2ccccc21 | 0 | 0 | 0 | 0 | 0 | 0
CCc1ccc(Nc2n[n+](-c3ccccc3)c(-c3ccc(N(CC)CC)cc3)s2)cc1 | 0 | 0 | 68 | 0 | 0 | 84
CCC1Nc2ncnc(N3CCc4ccccc4C3)c2N(Cc2ccc(Br)cc2)C1=O (stereo not given) | 0 | 0 | - | 0 | 0 | 0
C=CCOC(=O)C1=C(C)N(C)C(=O)NC1c1cc2c(cc1Br)OCO2 (stereo not given) | 0 | 0 | 0 | 0 | 0 | 67
CCN(c1ccccc1)S(=O)(=O)c1cc(NC(=O)Nc2ccccc2C#N)ccc1Cl | 0 | 0 | 0 | 0 | 0 | 0
CCCC(=O)NC(c1ccc(N(C)C)cc1)c1c(O)ccc2ccccc12 (stereo not given) | 0 | 0 | 0 | 0 | 0 | 0
Nc1[nH]n2c(=O)cc(-c3ccccc3)nc2c1N=Nc1ccc(S(N)(=O)=O)cc1 | 0 | 0 | 0 | 0 | 0 | 0
Cc1csc(SCC(=O)Nc2ccccc2C)n1 | 0 | 0 | 0 | 0 | 0 | 0
C/C(=N\NC(=O)c1ccccc1OCc1ccc(F)cc1)c1ccccn1 | 0 | 93 | 70 | 0 | 0 | 50
Cc1cccc(NC(=O)COc2ccc3c(c2)CCC3)n1 | 0 | 0 | 0 | 0 | 0 | 0
NC(=O)C1=CC2C3C=CC2(O)C(=O)OC3O1 (stereo not given) | 0 | 0 | 71 | 0 | 0 | 102
O=C1[C@H](Cc2ccccc2)NCCCC[C@@H](c2ccco2)N1Cc1ccccc1 | 0 | 0 | 0 | 0 | 0 | 0
COCC(=O)O[C@]1(CCN(C)CCCc2nc3ccccc3[nH]2)CCc2cc(F)ccc2[C@@H]1C(C)C | 0 | 0 | 0 | 0 | 0 | 90
c1ccc(-c2cn3nc4c(nc3n2)CCCC4)cc1 | 0 | 0 | 73.1 | 0 | 0 | 0
O=c1c2cc(NC(=S)NCCCN3CCC(Cc4ccccc4)CC3)ccc2nc2n1CCCCC2 | 0 | 0 | 0 | 0 | 0 | 94
COC(=O)c1cccc(NC(=O)c2cccnc2C(=O)O)c1C | 0 | 0 | 0 | 0 | 0 | 0
Cc1sc(NC(=O)C2C3C=CC(C3)C2C(=O)O)c(C(N)=O)c1-c1ccc(C(C)C)cc1 (stereo not given) | 0 | 0 | 0 | 0 | 0 | 0
O=c1cc(-c2ccccc2)oc2ccc(Cl)cc12 | 0 | 0 | 0 | 0 | 0 | 0
Cc1cc(C)c(C)c(OCCCN(C)C)c1 | 0 | 0 | 0 | 0 | 0 | 0

Screening results: PubChem, several laboratories
